Assay outcomes (PubChem BioAssay)
TDP1 cell noCPT: qHTS for Inhibitors of human tyrosyl-DNA phosphodiesterase 1 (TDP1): qHTS in cells in absence of CPT | AID 686978, 2013 | 420,000 tested, 15% active | DT40 Tdp1-/- hTDP1 cells, no CPT, ATP luminescence, 48 h | Potency, µM (highest dose often 46.2 µM), hits mostly inhibitors; note: nearly all actives have a fitted effect of over 55% in size
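DT40 Tdp1-/-;hTDP1 cells, no CPT (DMSO vehicle only), 400 cells/well; compounds pin-transferred; ≥48 hr, 37 °C; CellTiter-Glo 30 min RT dark, luminescence read.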
IL1B secr inh: blocks inflammasome-driven IL-1 beta release. THP-1 LPS/ATP IL-1B secretion, AlphaLISA, 16 h; active compounds read low. 360,000 tested, 4.7% active. AID 743279. activity change, % at 57.5 µM; in the data active = activity change below about -50%; inconclusive = mostly about -30% to -49%
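THP-1 cells pretreated 1 hr with compounds (up to 57.5 uM final), then stimulated with LPS (250 ng/mL final) plus ATP (1.25 mM final); secreted IL-1B measured by AlphaLISA after 16 hr, decreased signal indicating inhibition.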
Six1-Eya2 blk: Six1/Eya2 interaction inhibition | AlphaScreen GST-Six1/His-Eya2 binding, biochemical; active compounds read low | activity change, % (test concentration not listed) | 360,000 tested, 0.56% active | Q15475+O00167; in the data active = activity change below about -65%; inconclusive = mostly about -30% to -63%
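Compounds are tested against tagged Six1 and Eya2 proteins bridged by glutathione donor and nickel acceptor beads; after a one-hour incubation at 37 °C without light, AlphaScreen emission is recorded.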
DT40 TDP1 CPT: growth inhibition of DT40 Tdp1-/-;hTDP1 cells with camptothecin (screen for TDP1 inhibitors). chicken DT40 Tdp1-/-;hTDP1 cells + 20 nM CPT, ATP luminescence, 48 h. Potency, µM (top dose mostly 46.2 µM), actives largely listed as inhibitors. 420,000 tested, 12% active. AID 686979; note: nearly all actives have a fitted effect of over 55% in size
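Chicken DT40 Tdp1-/- cells complemented with human TDP1, 400 cells/well, exposed to compounds plus 20 nM camptothecin for at least 48 h at 37 C; viability read as ATP content by CellTiter-Glo luminescence.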
TDP1 block: blocks human tyrosyl-DNA phosphodiesterase 1; Potency, µM (top dose mostly 130 µM), actives largely listed as inhibitors; recombinant TDP1, AlphaScreen DNA substrate cleavage; 350,000 tested, 0.28% active; Q9NUW8; note: nearly all actives have a fitted effect of over 40% in size
Target sequence (Q9NUW8 whole entry, looked up): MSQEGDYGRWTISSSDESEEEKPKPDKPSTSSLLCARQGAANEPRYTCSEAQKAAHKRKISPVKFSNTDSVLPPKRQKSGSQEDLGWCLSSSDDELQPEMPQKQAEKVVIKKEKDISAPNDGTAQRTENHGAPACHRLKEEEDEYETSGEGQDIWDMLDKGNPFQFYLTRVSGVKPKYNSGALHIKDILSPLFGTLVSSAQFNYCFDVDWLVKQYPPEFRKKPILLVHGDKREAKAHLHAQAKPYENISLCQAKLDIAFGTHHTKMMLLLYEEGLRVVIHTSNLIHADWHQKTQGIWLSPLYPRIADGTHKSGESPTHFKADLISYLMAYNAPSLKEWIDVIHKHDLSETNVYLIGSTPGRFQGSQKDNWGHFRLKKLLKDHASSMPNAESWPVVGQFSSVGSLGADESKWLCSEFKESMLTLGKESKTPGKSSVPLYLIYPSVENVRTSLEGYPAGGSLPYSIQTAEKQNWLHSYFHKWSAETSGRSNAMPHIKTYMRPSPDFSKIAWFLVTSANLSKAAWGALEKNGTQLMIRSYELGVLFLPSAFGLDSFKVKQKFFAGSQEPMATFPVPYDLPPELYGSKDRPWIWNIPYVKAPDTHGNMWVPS
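Recombinant E. coli-expressed Tdp1 (1 nM) preincubated with compound 15 min at RT, then 5'-biotin/3'-phosphotyrosine-FITC DNA substrate (15 nM) added for 5 min. AlphaScreen beads (10 ug/ml) added, 10 min RT; tyrosine-FITC cleavage read as signal loss.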
CtBP-E1A blk: inhibitors of CtBP/E1A interaction; AID 651724; activity change, % (test concentration not listed); AlphaScreen GST-E1A/His-CtBP binding, 1536-well; active compounds read low; 340,000 tested, 0.49% active; in the data active = activity change below about -65%; inconclusive = mostly about -30% to -63%
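In 5 uL wells, 23 nL compound meets equimolar GST-E1A and His-CtBP (5X stock 125 nM each) for 2 h, 37 °C. Beads (5X, 50 ug/mL) then 1 h, 37 °C, dark.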
A number is an active result; - = inactive; ? = inconclusive; . = not tested or not shown. An excerpt weighted towards active compounds, which were near 18% of everything screened. Unless noted, calls come from the whole dose curve; as a rule, active = well fitted curve in the direction sought with a large enough effect; inconclusive = small, poorly fitted or top-dose-only effect, or another doubt; inactive = no such curve, though single readings can be large; an effect the other way counts as inactive or inconclusive.

SMILES	TDP1 cell noCPT	IL1B secr inh	Six1-Eya2 blk	DT40 TDP1 CPT	TDP1 block	CtBP-E1A blk
COc1ccc(C=C(C(=O)c2ccccc2)c2ccccc2)cc1	?	-	-	?	.	-
O=C(NCCCN1CCOCC1)C1CCN(S(=O)(=O)c2cccc(Cl)c2Cl)CC1	-	-	-	-	.	-
CCN(CC)CCCn1c2c(c(SCC(=O)Nc3cc(C)cc(C)c3)nc1=O)CCC2	?	-57.4	-	-	.	-
Cc1ccccc1C(=O)NC(=S)Nc1ccc(S(=O)(=O)N(C)c2ccccc2)cc1	23µM	-	-	23µM	-	-
Cc1ccc(/C=N/NC(=O)c2cc3c(ccc4ccccc43)o2)cc1[N+](=O)[O-]	?	-	-	26µM	-	-
Nc1nonc1C(=Nc1ccc(Br)cc1)NO	?	-	-	25.9µM	-	-
O=c1c2cc(NC(=S)N3CCCC3)ccc2nc2n1CCCCC2	-	-	-	-	-	-
CCSc1nnc(NC(=O)C2CCCN(C(=O)c3ccc(Cl)cc3)C2)s1 (centres undefined)	5.17µM	-	-	6.51µM	.	-
COc1ccc(-c2ccc(CN3C(C(C)C)C(=O)N(Cc4cn(CCC5OCCO5)nn4)CCS3(=O)=O)cc2)cc1 (centres undefined)	8.2µM	-	-	9.2µM	.	-
Oc1ccc(C2CNCCc3c2cc(O)c(O)c3Cl)cc1 (centres undefined)	-	-	-	?	-	-
CCCCCCCCCC[n+]1cccc2cc(Br)ccc21	1.3µM	.	.	0.63µM	.	.
O=C(CSc1ncccn1)NN=C1CCCCCCC1	-	-	-	-	-	-
COc1ccccc1CCNC(=O)C1CCC(=O)N(Cc2ccccc2OC)C1 (centres undefined)	-	-	-	-	-	-
CCOC(=O)c1ccc(NC(=O)CSc2cn(CC(=O)N3CCCC3)c3ccccc23)cc1	18µM	.	.	?	-	.
Brc1cccc(/C=N/Nc2nc(N3CCCCC3)nc(N3CCCCC3)n2)c1	.	.	.	.	-	.
COC(=O)CSc1cc(SCC(=O)OC)c(C#N)c(SCC(=O)OC)c1	-	-113	-	-	-	-
COc1ccccc1OCC(=O)Nc1ccc(NC(=O)COc2ccccc2OC)cc1	-	-	-	-	-	-
CN(Cc1ccccc1)C(=O)c1ccc(NC(=O)C2CCCN(C(=O)OC(C)(C)C)C2)cc1 (centres undefined)	18.4µM	-	-	?	-	-
N#CC1=C(N)Oc2ccc3ccccc3c2C1c1cccnc1 (centres undefined)	5.17µM	-	-	3.66µM	-	.
CC(=O)N(C(C)=O)c1ncnc2c1c(-c1ccc(Cl)cc1)nn2C(C)(C)C	18.4µM	-83.2	-	?	-	-
COc1ccc(-c2cc(C(=O)NCCCN3CCOCC3)c3cc(C(C)C)ccc3n2)cc1	?	?	-	?	-	-
COc1ccc(/C=C\C(=O)O[C@@H]2C(O)C(O[C@@H]3OC(C)[C@H](O[C@@H]4OCC(O[C@H]5O[C@H](CO)[C@@H](O)C(O)C5O)C(O)C4O)C(O)C3O)[C@H](OC(=O)[C@]34CCC(C)(C)C[C@@H]3C3=CCC5[C@@]6(C)CC(O)C(O[C@@H]7OC(CO)C(O)[C@H](O)[C@H]7O)[C@@](C)(C(=O)O)C6CC[C@@]5(C)[C@]3(CO)CC4)O[C@H]2C)cc1 (some centres undefined)	5.17µM	-97.2	-	3.66µM	-	-
O=C(O)CCCCCNS(=O)(=O)c1ccc(Cl)cc1	-	-	-	-	-	-
CCc1ccc(C(=O)Nc2ccc3c(c2)n(C)c(=O)n3C)cc1	?	-	-	?	.	?
CC(=O)NCCc1ccc(O)c(O)c1	.	.	.	.	-	.
SMILES	TDP1 cell noCPT	IL1B secr inh	Six1-Eya2 blk	DT40 TDP1 CPT	TDP1 block	CtBP-E1A blk
Cc1nc2sc(C(=O)Nc3ccc(F)cc3)c(N)c2c(-c2ccc(Br)cc2)c1C(=O)Nc1ccc(Cl)cc1	?	.	.	?	-	.
COc1ccc(C(=O)NCC2(c3ccccc3)CCOCC2)cc1[N+](=O)[O-]	29.1µM	-	-	?	-	-
CCOC(=O)C1CCN(C(=O)Cn2c(=O)oc3cc(S(=O)(=O)N4CCCC4)ccc32)CC1	-	-	-	-	.	-
COc1ccc(Cc2nc3ccccc3n2CC(=O)N/N=C/c2ccc(O)cc2)cc1OC	-	-	-	-	-	-
Cn1nc(C(=O)Nc2nc(-c3ccc(F)cc3)cs2)ccc1=O	6.5µM	?	-	?	-	-
CC(=O)NCCCc1nc2ccccc2n1Cc1ccc(C)cc1	-	-	-	-	-	-
O=C(Nc1ccccc1C(F)(F)F)c1ccc2oc(=O)c(S(=O)(=O)c3ccc(F)cc3)cc2c1	-	.	.	-	-	.
CC(C)CNc1ncnc2c1ncn2[C@H]1CN(CCc2ccccc2)C[C@@H](CO)O1	-	-71.1	-	-	.	-
CCOc1ccc(-c2nc(CSCC(=O)N3CCN(c4cccc(OC)c4)CC3)c(C)o2)cc1	?	-	-	23.1µM	-	-
Cc1ccc(O)c(C(=O)c2cnn(-c3ccccc3)c2)c1	11.6µM	-	-	7.31µM	-	-
CCC1(CC)NC(=O)N(CC(=O)N2N=C(c3ccc(Cl)cc3)CC2c2ccco2)C1=O (centres undefined)	?	-	-	?	-	-
Cc1ccc2nc(C3CCN(S(=O)(=O)c4ccc5ccccc5c4)CC3)[nH]c2c1	?	-69	-	?	-	-
CC(=O)N1CCN(c2ccc(NCc3cccc(C)c3)cc2)CC1	.	.	.	.	-	.
